We go through seven molecules from PubChem BioAssay (Tox21).

Assay [1] is described as follows: Nuclear factor erythroid 2-related factor 2/antioxidant responsive element (Nrf2/ARE) small molecule agonists: qHTS cell viability counter screen in human keratinocytes (AID 1919968; active means well fitted curve in the direction sought with a large enough effect in the repeat runs; an effect the other way counts as inactive or inconclusive; further: nearly all actives have a fitted effect of over 55% in size). Summed up: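 After a 5 h attachment period, ARE-reporter keratinocytes were dosed with compounds in DMSO and then cultured 23 h at 37 C. Cell viability came from CellTiter-Fluor signal read after a further 1 h.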
A general note: In qHTS, concentration-response curves come from the screen itself.

A short description of assay [2]: Nuclear factor erythroid 2-related factor 2/antioxidant responsive element (Nrf2/ARE) small molecule agonists: luciferase reporter gene qHTS assay in human keratinocytes (AID 1919969). Further: nearly all actives have a fitted effect of over 35% in size. Further: potency means the concentration at half of the fitted maximal effect. In general terms: In a reporter assay the amount or activity of a reporter protein is the signal.
Assay [3] addresses Gonadotropin-releasing hormone receptor (Homo sapiens) (UniProt P30968). In words: Human gonadotropin-releasing hormone receptor (GnRHR) small molecule agonists, calcium flux assay in GnRHR-HEK293 cells (AID 1920063). Further: nearly all actives have a fitted effect of over 35% in size. Summed up:
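We seeded human GnRHR-expressing HEK293 cells for 18 hours, loaded them with calcium dye for an hour at 37 C, added test compounds, and recorded fluorescence intensity kinetically for three minutes.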

The target in assay [4] is KiSS-1 receptor (Homo sapiens) (UniProt Q969F8). In words: Human kisspeptin (KISS1R) small molecule agonists, calcium flux assay in KISS1R-HEK293 cells (AID 1920064; active means well fitted curve in the direction sought with a large enough effect in the repeat runs; an effect the other way counts as inactive or inconclusive). The method, boiled down: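 Kinetic calcium assay, 1 s sampling over 3 min at Ex/Em 480/540, in HEK293 cells engineered with human KISS1R; compounds delivered in DMSO after 1 h dye loading.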
(In general: Calcium flux is commonly read through the fluorescence of an indicator in the cells.)

The nature of assay [5]: G protein-coupled receptor (GPCR) small molecule agonists, calcium flux assay: HEK293 wild type cell line counter screen (AID 1920065). The method, boiled down:
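Calcium-sensitive dye, loaded 1 h at 37 C into cells cultured 18 h, reports compound-evoked calcium release as fluorescence (Ex/Em 480/540), measured over 3 min. Agonist mode; 15-point titrations, triplicate.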

Assay [6] is described as follows: p53 small molecule agonists, cell-based qHTS assay with human liver microsomes (AID 1963577). Further: potency means the concentration at half of the fitted maximal effect. Summed up: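 Compounds act here after metabolic activation: human liver microsomes and NADPH, both at 0.5 mg/mL final, were co-added to p53RE-bla cells. Incubation ran 16 h at 37 C, followed by LiveBLAzer detection.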
Assay [7] can be described thus: p53 small molecule agonists, cell-based qHTS assay with human liver microsomes: qHTS cell viability counter screen (AID 1963579). Further: nearly all actives have a fitted effect of over 45% in size. Summed up: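 Cells carrying the p53 response-element beta-lactamase reporter are treated for 16 h at 37 C with test compounds in the presence of human liver microsomes and NADPH (both 0.5 mg/mL final); ATP-based CellTiter-Glo luminescence then reports viability.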

Assay [8] is described as follows: p53 small molecule agonists, cell-based qHTS assay with rat liver microsomes: qHTS cell viability counter screen (AID 1963580). Further: nearly all actives have a fitted effect of over 45% in size. The method, boiled down: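 In HCT-116 cells carrying a p53 response element-bla reporter, compounds were metabolically activated in situ by rat liver microsomes with NADPH over 16 h. Cell ATP content then served as the cytotoxicity measure.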

Assay [9] can be described thus: p53 small molecule agonists, cell-based qHTS assay: qHTS cell viability counter screen (AID 1963581). Further: nearly all actives have a fitted effect of over 45% in size. The method, boiled down: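 Following 5 h attachment, HCT-116 p53RE-bla cells took up compound for 16 h at 37 C; the reporter was read with B/G FRET substrate (2 h RT), and viability then via CellTiter-Glo ATP luminescence.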
Assay [10] is described as follows: p53 small molecule agonists, cell-based qHTS assay (AID 1963582; active means well fitted activation curve with a large enough effect in the signal ratio in the repeat runs, not every such curve was filed as active; the % refers to the signal ratio). The method, boiled down:
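In this cell-based concentration-response screen, a p53 response element drives beta-lactamase; cells received DMSO-borne compounds after 5 h culture and were incubated a further 16 h before FRET substrate development.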

The target of assay [11] is 5-hydroxytryptamine receptor 2A (Homo sapiens) (UniProt P28223). Put plainly: 5-hydroxytryptamine receptor 2A (HTR2A) small molecule antagonists, cell-based qHTS assay (AID 1963586). Further: nearly all actives have a fitted effect of over 45% in size. The method, boiled down: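 Antagonist-mode intracellular calcium assay: DOI (4 nM) added after 5 min compound pre-incubation at room temperature to dye-loaded HTR2A-CHO cells. Fluorescence followed for 3 min, sampled every second.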

Assay [12] shares this target. In words: 5-hydroxytryptamine receptor 2A (HTR2A) small molecule agonists, cell-based qHTS assay (AID 1963587). Further: nearly all actives have a fitted effect of over 30% in size. Summed up: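 HTR2A-CHO cells, plated 18 h at 37 C/5% CO2, dye-loaded 1 h at 37 C; compounds in DMSO added by pin tool (agonist mode). Intracellular calcium flux read as kinetic fluorescence on FDSS over 2 min at 1 s intervals.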
Assay [13] deals with Muscarinic acetylcholine receptor M1 (Homo sapiens) (UniProt P11229). In words: Cholinergic receptor muscarinic 1 (CHRM1) small molecule antagonists, cell-based qHTS assay (AID 1963588). Further: nearly all actives have a fitted effect of over 40% in size. The method, boiled down:
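CHRM1-CHO calcium-flux assay, antagonist mode. Cells were seeded 18 h, dye-loaded 1 h at 37 C and given compound for 5 min at RT, then acetylcholine was added at 50nM. FDSS fluorescence was read 3 min; 15 concentrations, three runs.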

Assay [14] has the same target. In words: Cholinergic receptor muscarinic 1 (CHRM1) small molecule agonists, cell-based qHTS assay (AID 1963589). Further: nearly all actives have a fitted effect of over 35% in size. The method, boiled down: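 Measures agonist-induced intracellular calcium rise. Stable human CHRM1 CHO line, 1 h dye load at 37 C, compounds from DMSO, kinetic fluorescence read.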
Assay [15] has as its target Beta-2 adrenergic receptor (Homo sapiens) (UniProt P07550). In words: Adrenergic beta2 receptor (ADRB2) small molecule antagonists, cell-based qHTS assay (AID 1963592). Further: series mostly up to about 92 µM; nearly all actives have a fitted effect of over 50% in size. Summed up:
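Cells (CHO, stable ADRB2 overexpression) incubated 18-20hr at 37C; compounds added from DMSO; agonist mix (1nM isoproterenol, 100uM IBMX, 25uM Ro-20-1724) added; 0.5hr RT; d2-cAMP and anti-cAMP-cryptate added; 1hr RT; 665/615 nm read.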

Assay [16] addresses D(2) dopamine receptor (Homo sapiens) (UniProt P14416). Put plainly: Dopamine D2 receptor (DRD2) small molecule antagonists, cell-based qHTS assay (AID 1963595; active means well fitted inhibition curve with a large enough effect in the signal ratio in the repeat runs, with a control signal flat; the % refers to the signal ratio). Summed up:
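DRD2-HEK293; 0.1 mM Ro20-1724; cpd 10 min RT; NKH477 200 nM + quinpirole 12 nM, 30 min RT; HTRF cAMP (cAMP-d2/anti-cAMP cryptate), 665/620 nm ratio after 1 h.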

Assay [17] can be described thus: cAMP Responsive Elements (CRE) small molecule agonists, cell-based qHTS assay (AID 1963590). Summed up:
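A CRE-responsive beta-lactamase reporter in HEK 293T cells was used. Treatment ran 3 h at 37 C; detection used LiveBLAzer B/G FRET substrate for 2 h at room temperature.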

Assay [18] addresses D(2) dopamine receptor (Homo sapiens) (UniProt P14416). In words: Dopamine D2 receptor (DRD2) small molecule agonists, cell-based qHTS assay (AID 1963594). Further: nearly all actives have a fitted effect of over 35% in size. The method, boiled down:
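HEK293 cells stably expressing DRD2 were cultured 24 h at 37 C, then given Ro20-1724 (0.1 mM final) and compounds for 10 min at room temperature. NKH477 (200nM) was then added for 30 min. cAMP was read by HTRF.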

Assay [19] can be described thus: p53 small molecule agonists, cell-based qHTS assay with rat liver microsomes (AID 1963578). The method, boiled down:
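Read-out is beta-lactamase reporter fluorescence (LiveBLAzer, 2 h, room temperature, dark) in p53RE-bla cells treated 16 h at 37 C with compound, rat liver microsomes and NADPH, both 0.5 mg/mL final.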

The nature of assay [20]: cAMP Responsive Elements (CRE) small molecule antagonists, cell-based qHTS assay (AID 1963591; active means well fitted inhibition curve with a large enough effect in the signal ratio in the repeat runs, not every such curve was filed as active; the % refers to the signal ratio). Summed up: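 HEK293T cells carrying a CRE-driven beta-lactamase reporter receive compound and NKH477 (0.25 uM final) for 3 h. Fluorescence from LiveBLAzer B/G FRET substrate is read after 2 h at room temperature.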

Structures are written as SMILES. Unmarked numbers belong to inactive results. Records with an inconclusive call do not appear. Activity calls are given as the source filed them. Unless noted, the call rests on the fitted dose curve.

Gonadotropin-releasing hormone receptor (Homo sapiens), sequence (P30968 whole entry, looked up): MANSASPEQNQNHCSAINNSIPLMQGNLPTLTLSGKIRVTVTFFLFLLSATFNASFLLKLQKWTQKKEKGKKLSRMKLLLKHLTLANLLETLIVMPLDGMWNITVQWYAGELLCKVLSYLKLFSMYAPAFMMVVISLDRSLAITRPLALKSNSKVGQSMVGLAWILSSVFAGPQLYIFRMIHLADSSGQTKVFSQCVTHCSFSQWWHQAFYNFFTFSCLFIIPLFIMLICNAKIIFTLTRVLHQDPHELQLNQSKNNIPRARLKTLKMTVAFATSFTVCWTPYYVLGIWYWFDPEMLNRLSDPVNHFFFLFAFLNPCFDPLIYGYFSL
5-hydroxytryptamine receptor 2A (Homo sapiens), sequence (P28223 whole entry, looked up): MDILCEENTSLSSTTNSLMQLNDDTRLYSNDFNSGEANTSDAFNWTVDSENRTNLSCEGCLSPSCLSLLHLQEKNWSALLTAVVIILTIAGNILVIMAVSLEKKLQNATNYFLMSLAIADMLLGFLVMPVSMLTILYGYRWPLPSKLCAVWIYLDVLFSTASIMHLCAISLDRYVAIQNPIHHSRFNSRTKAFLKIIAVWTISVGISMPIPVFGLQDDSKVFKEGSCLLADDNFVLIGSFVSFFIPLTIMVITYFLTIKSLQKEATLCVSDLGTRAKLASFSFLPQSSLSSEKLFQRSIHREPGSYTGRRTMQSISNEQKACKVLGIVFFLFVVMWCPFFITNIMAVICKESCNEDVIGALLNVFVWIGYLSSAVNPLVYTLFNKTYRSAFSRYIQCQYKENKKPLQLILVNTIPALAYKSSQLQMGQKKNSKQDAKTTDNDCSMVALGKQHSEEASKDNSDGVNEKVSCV
KiSS-1 receptor (Homo sapiens), sequence (Q969F8 whole entry, looked up): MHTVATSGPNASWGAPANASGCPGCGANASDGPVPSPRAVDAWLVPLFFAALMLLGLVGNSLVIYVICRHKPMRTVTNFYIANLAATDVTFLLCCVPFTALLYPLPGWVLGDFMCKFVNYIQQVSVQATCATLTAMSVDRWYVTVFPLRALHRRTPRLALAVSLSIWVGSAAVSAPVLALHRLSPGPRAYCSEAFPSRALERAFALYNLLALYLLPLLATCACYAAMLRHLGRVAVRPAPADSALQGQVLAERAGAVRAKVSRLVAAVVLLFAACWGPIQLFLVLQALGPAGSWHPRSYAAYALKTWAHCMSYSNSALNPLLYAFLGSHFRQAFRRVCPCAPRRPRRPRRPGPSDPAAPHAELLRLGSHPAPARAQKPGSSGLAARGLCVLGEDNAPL
Beta-2 adrenergic receptor (Homo sapiens), sequence (P07550 whole entry, looked up): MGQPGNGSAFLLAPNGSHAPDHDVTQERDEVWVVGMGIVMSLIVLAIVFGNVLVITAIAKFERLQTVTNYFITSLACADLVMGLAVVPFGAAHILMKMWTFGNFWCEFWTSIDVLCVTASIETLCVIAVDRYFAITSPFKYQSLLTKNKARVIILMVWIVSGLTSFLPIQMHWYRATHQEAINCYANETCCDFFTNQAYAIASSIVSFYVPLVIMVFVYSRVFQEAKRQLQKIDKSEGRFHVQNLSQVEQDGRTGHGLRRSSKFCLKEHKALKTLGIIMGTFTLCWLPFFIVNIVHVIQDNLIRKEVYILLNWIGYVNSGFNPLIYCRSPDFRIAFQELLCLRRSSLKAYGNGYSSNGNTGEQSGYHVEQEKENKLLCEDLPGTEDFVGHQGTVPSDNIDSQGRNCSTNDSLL
Muscarinic acetylcholine receptor M1 (Homo sapiens), sequence (P11229 whole entry, looked up): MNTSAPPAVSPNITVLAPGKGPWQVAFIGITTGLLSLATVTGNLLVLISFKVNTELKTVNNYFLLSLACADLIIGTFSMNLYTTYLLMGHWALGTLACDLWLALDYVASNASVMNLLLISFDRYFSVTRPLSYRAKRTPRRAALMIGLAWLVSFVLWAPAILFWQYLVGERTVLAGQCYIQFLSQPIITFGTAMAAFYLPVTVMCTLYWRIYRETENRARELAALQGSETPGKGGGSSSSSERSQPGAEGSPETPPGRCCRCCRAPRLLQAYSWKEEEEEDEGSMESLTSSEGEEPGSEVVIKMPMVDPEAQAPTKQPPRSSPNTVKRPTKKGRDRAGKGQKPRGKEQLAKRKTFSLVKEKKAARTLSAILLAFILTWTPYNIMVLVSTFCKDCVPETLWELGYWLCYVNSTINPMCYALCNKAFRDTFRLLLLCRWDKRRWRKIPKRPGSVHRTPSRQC
D(2) dopamine receptor (Homo sapiens), sequence (P14416 whole entry, looked up): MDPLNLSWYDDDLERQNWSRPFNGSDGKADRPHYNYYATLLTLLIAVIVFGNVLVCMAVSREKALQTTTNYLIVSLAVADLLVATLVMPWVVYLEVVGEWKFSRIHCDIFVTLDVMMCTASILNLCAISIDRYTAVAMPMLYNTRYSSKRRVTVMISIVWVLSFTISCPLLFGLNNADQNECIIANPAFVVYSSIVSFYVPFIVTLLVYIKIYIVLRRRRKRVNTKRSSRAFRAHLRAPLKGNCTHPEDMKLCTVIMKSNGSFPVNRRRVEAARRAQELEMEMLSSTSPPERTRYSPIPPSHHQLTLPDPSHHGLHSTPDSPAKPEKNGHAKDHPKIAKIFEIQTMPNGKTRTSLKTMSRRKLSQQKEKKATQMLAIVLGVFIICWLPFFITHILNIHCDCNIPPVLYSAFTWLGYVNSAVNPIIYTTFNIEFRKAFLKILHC

On to `COc1cc(Cl)c(OC)cc1Cl`, for which the Potency entry in assay [1], in assay [2], in assay [3], in assay [4], in assay [5] and in assay [6] was “inactive” each time. For the same molecule, the Potency entry in assay [7], in assay [8], in assay [9], in assay [10], in [11] and in assay [12] was “inactive” throughout. The Potency result in assay [13], in assay [14], in [15] and in [16] was “inactive” throughout.

Take `OP(O)c1ccccc1`: the Potency entry in assay [1], in assay [2], in assay [3], in assay [4], in assay [5] and in [6] was “inactive” in each case. Also, the Potency result in assay [7], in [8], in assay [9], in [10], in [11] and in [12] was “inactive” throughout. Moreover, the Potency entry in assay [13], in assay [14], in [17], in assay [15] and in assay [16] was “inactive” each time.

For `O=[N+]([O-])c1ccc2c3c(cccc13)CC2`, the Potency entry in assay [1], in [2], in [3], in assay [4], in assay [5] and in assay [6] was “inactive” each time. Moreover, the Potency result in [7], in assay [8], in assay [9], in [10], in assay [11] and in assay [12] was “inactive” each time. For the same molecule, the Potency result in assay [14], in [17], in [15], in assay [18] and in assay [16] was “inactive” each time.

In the case of `O=C(CCCCl)c1ccc(F)cc1`, the Potency result in assay [1], in assay [2], in assay [3], in assay [4], in [5] and in assay [19] was “inactive” each time. For the same molecule, the Potency result in assay [7], in [8], in [9], in assay [10], in assay [11] and in [12] was “inactive” in each case. Also, the Potency result in assay [13], in [14], in assay [17], in assay [20], in assay [15] and in assay [16] was “inactive” each time.

As for `CNP(=O)(OC)Oc1ccc(C(C)(C)C)cc1Cl` (stereo not given), the Potency entry in assay [1], in [3], in [4], in assay [5], in [7] and in assay [9] was “inactive” in each case. Moreover, the Potency result in assay [10], in assay [11], in assay [12], in assay [13], in [14] and in [17] was “inactive” in each case. Moreover, the Potency result in [20], in [15], in [18] and in assay [16] was “inactive” in each case. Moreover, the results for the Potency in assay [2] and in [6] were 48.6 µM (active) and 3.24 µM (active), respectively.

Regarding `OC(Cn1cncn1)(c1ccc(F)cc1)c1ccccc1F` (stereo not given), the Potency result in assay [1], in [2], in assay [3], in assay [4], in assay [5] and in [19] was “inactive” throughout. The Potency entry in assay [7], in assay [8], in assay [9], in assay [10], in [11] and in assay [12] was “inactive” each time. Also, the Potency entry in [17], in [20], in assay [15], in assay [18] and in [16] was “inactive” throughout.

Regarding `N#Cc1ccc(N(CC(N)=O)CC(F)(F)F)cc1C(F)(F)F`, the Potency result in [1], in [2], in assay [3], in [4], in [5] and in assay [19] was “inactive” in each case. Further, the Potency result in [7], in assay [8], in assay [9], in [10], in assay [11] and in assay [12] was “inactive” throughout. In addition, the Potency entry in [13], in [14], in assay [17], in assay [20] and in [15] was “inactive” each time.
